Only some compounds are listed: those with a hit (about 2.5% of all), similar ones and a draw of the others.
L3MBTL1 block – blocks human L3MBTL1; Q9Y468; hit rate 0.66% among 230,000; Potency, µM (top dose mostly 57.1 µM), actives largely listed as inhibitors; AlphaScreen L3MBTL1–H3K9me1 peptide binding; AID 485360; also: nearly all actives have a fitted effect of over 60% in size
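AlphaScreen proximity signal between nickel-chelate acceptor and streptavidin donor beads (final 10 ug/mL) reports binding of 50 nM L3MBTL1 to 75 nM biotin-H3 K9me1 peptide; complex incubated with compounds 30 min at room temperature; cefsulodin titration as control.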
POLI inh – blocks human DNA polymerase iota activity; Q9UNA4; Pol iota fluorescent replication assay, 10 min; Potency, µM (doses to about 115 µM), hits mostly inhibitors; hit rate 1% among 390,000; AID 588590
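Pol iota at 10 nM preincubated 15 min with compounds at room temperature; reaction started with fluorescent substrate, 50 nM final. Fluorescence read kinetically at 0 and 10 min; buffer-only wells as negative control.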
Pol kappa inh – DNA polymerase kappa (human) inhibition. AID 588579. Potency, µM (series often up to 107 µM), usual class: inhibitors. purified Pol kappa, fluorescent DNA synthesis assay, 10 min. hit rate 0.53% among 400,000
Target sequence (Q9UBT6 whole entry, looked up): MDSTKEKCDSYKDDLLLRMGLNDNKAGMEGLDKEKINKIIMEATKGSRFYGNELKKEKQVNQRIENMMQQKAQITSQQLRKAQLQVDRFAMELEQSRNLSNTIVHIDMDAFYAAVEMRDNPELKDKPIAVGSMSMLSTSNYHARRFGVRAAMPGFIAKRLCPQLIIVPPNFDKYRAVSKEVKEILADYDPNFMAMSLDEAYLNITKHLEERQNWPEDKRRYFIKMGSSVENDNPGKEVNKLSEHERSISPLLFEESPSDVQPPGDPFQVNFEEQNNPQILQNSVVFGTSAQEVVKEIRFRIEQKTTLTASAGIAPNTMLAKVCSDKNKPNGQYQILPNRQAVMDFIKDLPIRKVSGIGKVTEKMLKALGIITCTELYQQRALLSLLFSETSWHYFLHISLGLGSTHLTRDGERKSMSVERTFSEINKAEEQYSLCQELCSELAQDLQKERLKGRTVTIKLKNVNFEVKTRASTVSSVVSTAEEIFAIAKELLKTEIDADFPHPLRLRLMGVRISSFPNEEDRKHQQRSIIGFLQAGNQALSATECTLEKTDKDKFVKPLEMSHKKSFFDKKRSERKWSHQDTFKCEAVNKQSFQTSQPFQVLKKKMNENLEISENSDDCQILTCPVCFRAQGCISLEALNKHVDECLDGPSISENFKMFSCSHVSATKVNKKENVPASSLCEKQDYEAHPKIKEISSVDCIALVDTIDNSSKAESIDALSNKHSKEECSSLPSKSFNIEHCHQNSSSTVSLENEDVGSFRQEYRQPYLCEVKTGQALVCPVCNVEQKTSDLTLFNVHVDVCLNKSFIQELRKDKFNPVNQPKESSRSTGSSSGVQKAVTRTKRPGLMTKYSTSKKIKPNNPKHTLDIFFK
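Here, compound and 10 nM enzyme are combined for 15 min at room temperature; adding 50 nM substrate (final) starts DNA synthesis, tracked by fluorescence at 0 and 10 min against buffer-only wells.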
POLH inh – blocks human DNA polymerase eta activity; Q9Y253; recombinant Pol eta, fluorescent DNA replication assay; Potency, µM (doses to about 114 µM), most hits filed as inhibitors; hit rate 1.2% among 390,000; AID 588591
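Pol eta (10 nM) was preincubated with compounds for 15 min at room temperature, after which fluorescent replication substrate (50 nM final) was added to start the reaction. Fluorescence was read kinetically at 0 and 10 min.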
Pol beta inh – inhibitors of human DNA polymerase beta | P06746 | Pol beta primer extension/strand displacement, fluorescence kinetic | Potency, µM (top dose mostly 114 µM), hits mostly inhibitors | hit rate 1.3% among 340,000 | AID 485314
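Enzyme-only controls used 10 nM Pol beta; buffer lacking enzyme served as negative control. Compound preincubated 15 min, then 50 nM substrate added; 0 and 10 min reads at room temperature.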
WRN helicase inh – inhibitors of human WRN helicase; Q14191; WRN helicase unwinding, fluorescent forked duplex, kinetic; Potency, µM (series often up to 114 µM), actives largely listed as inhibitors; hit rate 0.46% among 360,000; also: nearly all actives have a fitted effect of over 55% in size
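WRN at 20 nM final was preincubated with compound for 15 min at room temperature; reaction started with 100 nM forked duplex oligonucleotide carrying fluorophore and quencher plus 2 mM ATP (final). Unwinding followed kinetically by red fluorescence (ex 525/em 598 nm).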
Hits are given with their value; - = inactive; ? = inconclusive; . = no result shown; [ ] = dose if it differs, or a comment. Calls follow the shape of the dose curve; as a rule, active = well fitted curve in the direction sought with a large enough effect; inconclusive = small, poorly fitted or top-dose-only effect, or another doubt; inactive = no such curve, though single readings can be large; an effect the other way counts as inactive or inconclusive.

SMILES	L3MBTL1 block	POLI inh	Pol kappa inh	POLH inh	Pol beta inh	WRN helicase inh
COc1ccc2c(c1)c1ccc3c(c1n2C)C(=O)C=CC3=O	-	18µM	-	-	-	-
O=C1c2c(O)cc(O)cc2O[C@H](c2ccc(O)cc2)[C@H]1O	.	-	-	-	.	-
COc1ccc(Cc2nnc(N/N=C/c3ccc(O)cc3)[nH]c2=O)cc1OC	18µM	-	-	-	-	-
O=C(Nc1ccc2oc(-c3cccnc3)nc2c1)c1ccc2c(c1)OCCO2	-	?	?	?	14.1µM	?
CC(=O)C(=Cc1ccc(-c2ccccc2)cc1)C(=O)c1ccccc1	.	.	.	.	.	-
CCCNC(=O)C1CCN(S(=O)(=O)c2ccc3[nH]c(=O)ccc3c2)CC1	-	-	-	-	-	-
COc1ccc(/C=N/NC(=O)c2cc(-c3ccccc3)nc3ccccc23)c(OC)c1	.	-	-	-	-	-
O=C(C[n+]1ccc(C(=O)N/N=C/c2ccc(O)cc2)cc1)c1ccccc1	.	-	-	?	56µM	-
O=C(c1ccccc1)c1cc(Cl)ccc1N1C(=O)C=CC1=O	-	-	-	-	-	14.1µM
CN1c2ccccc2C(C)(C)C12C=Cc1cc(O)ccc1O2 (stereo not drawn)	-	-	-	-	-	-
Nc1ccc2ccc(O)cc2c1	.	?	?	50.1µM	.	?
COCCCN(C(=O)CCSc1ccc(F)cc1)c1c(N)n(Cc2ccccc2)c(=O)[nH]c1=O	-	-	-	-	.	-
O=C(CCCSc1ccccc1)Nc1nc(-c2ccccn2)cs1	.	?	-	-	-	-
CCOc1ccc(/C=C(\C#N)C(=O)Nc2ccccn2)cc1	-	-	-	-	-	-
CSc1ncc(C(=O)N2CCN(c3cc(Cl)ccc3C)CC2)c(C)n1	.	-	-	-	-	.
CO[C@@]1(NC(=O)Cc2cccs2)C(=O)N2C(C(=O)O)=C(COC(N)=O)CS[C@@H]21	?	?	?	?	12.6µM	-
COc1cc(/C=N/Nc2nc3ccccc3s2)cc([N+](=O)[O-])c1O	-	-	-	56.2µM	22.4µM	?
COc1ccc(-c2[nH]c(-c3ccc(C)cc3)nc2SCC(=O)NCc2ccco2)cc1OC	.	-	-	-	79µM	-
O=c1cc(-c2ccc(O)c(O)c2)oc2cc(OC3OC(CO)C(O)C(O)C3O)cc(O)c12 (stereo not drawn)	.	.	0.89µM	.	.	.
c1ccc2c(NCCc3c[nH]c4ccccc34)c3ccccc3nc2c1	.	?	-	?	13µM	25µM
CCC(C)Sc1cc(-c2nc3ccc(C)cn3c2NCc2ccccc2)ccc1OC (stereo not drawn)	.	-	-	-	.	-
O=c1cc(-c2cc3ccccc3o2)c2cc(O)ccc2o1	.	-	-	-	-	-
O=C(CN1C(=O)N/C(=C\c2ccccc2OCc2ccc(C(=O)O)cc2)C1=O)Nc1ccc(F)cc1	.	?	?	-	79.4µM	-
C=CCc1ccccc1OCC(O)CN1CCN(c2ccccc2)CC1 (stereo not drawn)	.	79.4µM	?	-	-	.
S=C1Nc2ccccc2CS1	.	.	.	-	.	-
SMILES	L3MBTL1 block	POLI inh	Pol kappa inh	POLH inh	Pol beta inh	WRN helicase inh
C#CCOCCOCCOCCNc1nc(N2CCN(C(=O)CCCCCCCCCCNC(=O)[C@@H](CCSC)n3cc(CCO)nn3)CC2)nc(N2CCN(C(=O)CCCCCCCCCCNC(=O)[C@H]([C@@H](C)CC)n3cc(CCCCCN)nn3)CC2)n1	-	?	-	?	.	?
COc1cccc(C(=O)c2cn(CC(=O)Nc3cccc(Cl)c3C)c3nc(C)ccc3c2=O)c1	.	-	-	-	-	.
CN(C)S(=O)(=O)N(CC(=O)NCCSc1ccc(Cl)cc1)c1ccccc1	.	?	-	?	22µM	.
Cc1cc2nc(-c3cccnc3SCC(=O)NC3CC3)[nH]c2cc1C	-	.	.	.	-	.
COc1cccc(C(c2nnnn2Cc2ccc(F)cc2)N2CCC(C(N)=O)CC2)c1OC (stereo not drawn)	.	-	-	-	-	-
O=C(NCCc1c[nH]c2ccccc12)c1ccc2nc[nH]c2c1	?	?	-	50µM	.	-
COc1ccc(-c2nnc3sc(C(C)N4C(=O)c5ccccc5C4=O)nn23)cc1 (stereo not drawn)	-	-	-	-	-	-
O=C(COc1ccccc1Cl)Nc1ccc(CN2CCOCC2)cc1	.	-	-	-	-	-
OCc1ccccc1-c1cnc2cccnn12	.	.	.	.	.	-
COc1cc(/C=N/NC(=O)Cc2nnc(NC(=O)c3ccccc3)s2)ccc1O	.	-	-	-	?	-
CC12CC(NC(=O)N1c1cccc(C(=O)N3CCN(c4ccccc4)CC3)c1)c1ccccc1O2 (stereo not drawn)	-	-	-	-	-	-
COc1ccc(NC(=O)/C(C#N)=C\c2ccc(-c3cccc(C(=O)O)c3C)o2)cc1	?	?	?	22µM	7.9µM	-[11.6 µM]
Cc1ccc2nc(NC(=O)CSc3nccn3-c3ccc(Cl)cc3)sc2c1	.	?	-	-	25µM	.
CCOc1ccc2[nH]c(C(=O)N/N=C/c3cc(OC)c(OC)c(OC)c3)cc2c1	.	-	-	?	13µM	-
Nc1nnc(CC(=O)N/N=C/c2ccc(-c3ccc(F)cc3)o2)s1	.	?	-	-	-	-
CC(=O)OCC1=C(C(=O)OC(C)(C)C)N2C(=O)[C@@H](NC(=O)Cc3ccccc3)[C@H]2SC1	.	31.6µM	?	?	.	-
CCOc1cccc(=O)c2c(C)n(C)c(C)c12	?	22.4µM	?	?	?	-
Cc1cc(NC(=O)C2C3C=CC(C3)C2C(=O)O)no1 (stereo not drawn)	.	-	-	-	?	-
O=C(NCCC(F)(F)F)c1cccc2c(-c3ccc(F)c(F)c3)coc12	.	.	.	.	.	-
